Screening data (PubChem BioAssay)
Most compounds without a hit are left out; they make up all but 3.6% or so of the library.
D1 antag: blocks dopamine activation of the human D1 receptor; activity change, negative = inhibition, % at 10 µM; AID 504652; P21728; 3.2% of 360,000 active; HEK293 TREx D1 cells, calcium flux, dopamine EC80; hits give low values; in the data active = activity change below about -30%; also: % is scaled to controls: 0 for no effect and ±100 for the full control effect
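Tetracycline-induced HEK293 Trex D1 cells, force-coupled to calcium, dye-loaded; compounds added and read 180 s, then EC80 dopamine added and calcium flux tracked kinetically another 180 s.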
LDHA inh: inhibitors of human lactate dehydrogenase A; P00338; purified LDHA, NADH/diaphorase-resazurin fluorescence; hits give low values; activity change, % (values are at about 110 or 230 µM); 0.15% of 480,000 active; AID 1347041; in the data active = activity change below about -30%;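 also: plate controls were DMSO wells for no effect and wells without enzyme for full effect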
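Remaining NADH was detected by diaphorase (0.133 mg/mL) converting 37 µM resazurin to fluorescent resorufin, read at 0 and 20 minutes. The preceding 5-minute room-temperature reaction used 2 nM LDHA, 0.2 mM sodium pyruvate and 0.06 mM NADH at pH 7.4.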
D1 ag: agonists of human D1 dopamine receptor | AID 504660 | activation, % at 2 µM | P21728 | HEK293 T-REx D1 cells, calcium flux, agonist mode | 1% of 360,000 active; also: 0% is about no effect
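Agonism was scored from calcium flux recorded over 180 s (1 read/s) after pintool compound addition, following a 10-cycle baseline. Cells were inducible force-coupled HEK293 TREx D1, plated overnight at 30 C and loaded with no-wash calcium dye.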
D1 potentiator: potentiators of human D1 dopamine receptor | potentiation, % at 10 µM | P21728 | AID 504651 | 0.036% of 360,000 active | HEK293 TREx D1 cells, calcium flux, dopamine EC20 potentiation; in the data active = potentiation above about 30%; also: 0% is about no effect
TRHR ag: TRH receptor (human) agonism; 0.18% of 360,000 active; TRHR cells, calcium flux fluo-8, FDSS agonist mode; AID 493084; activation, % at 2 µM; P34981; also: 0% is about no effect
Target sequence (P34981 whole entry, looked up): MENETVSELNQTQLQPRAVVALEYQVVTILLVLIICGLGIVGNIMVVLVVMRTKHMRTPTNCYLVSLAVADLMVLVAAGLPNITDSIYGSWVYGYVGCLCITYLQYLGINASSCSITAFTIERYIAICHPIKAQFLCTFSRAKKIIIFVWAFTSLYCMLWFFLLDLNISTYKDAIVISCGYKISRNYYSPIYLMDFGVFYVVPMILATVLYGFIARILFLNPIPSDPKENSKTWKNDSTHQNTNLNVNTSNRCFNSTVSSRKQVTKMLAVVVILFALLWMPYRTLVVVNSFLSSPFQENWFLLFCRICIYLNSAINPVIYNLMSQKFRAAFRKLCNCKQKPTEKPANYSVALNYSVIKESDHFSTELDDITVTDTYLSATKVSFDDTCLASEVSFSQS
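Agonist-mode FDSS calcium read (Ex 480/Em 530, 1 s cycles) in 1536-well TRHR cells with fluo-8 dye, after 10-cycle baseline and 23 nL compound addition; TRH at EC20 (10 nM final) added afterwards for the enhancer phase.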
TRHR enhancer: allosterically enhances the human TRH receptor | enhancement, % at 2 µM | 0.66% of 360,000 active | TRHR cells, fluo-8 calcium fluorescence, EC20 TRH enhancement; in the data active = enhancement above about 30%; also: 0% is about no effect
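TRHR-expressing cells loaded with fluo-8 calcium dye were read kinetically (ex 480/em 530) during compound addition, then stimulated with an EC20 of TRH (10 nM final). Enhancement of the Gq-mediated intracellular calcium response was scored.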
Starred values were filed as active, the others as inactive; . = no result shown; ! = repeats disagree. Rule as the data show it, unless noted: active = activation above about 30%; inactive = the rest.

SMILES	D1 antag	LDHA inh	D1 ag	D1 potentiator	TRHR ag	TRHR enhancer
O=C(O)CN1C(=O)/C(=C\c2cc(Br)ccc2OCc2ccc(Cl)cc2)SC1=S	9	-40*	1	4	0	8
CCCOc1ccc(C2C(=O)N(C3CCC(C)CC3)CC(=O)N2Cc2ccc(F)cc2)cc1OC (stereo unspecified)	.	4	.	.	.	.
CCN(CC)CCNC(=O)c1ccc(NC(=O)c2cn(-c3ccccc3)nc2-c2cccs2)cc1	-81*	-1	14	-11	-1	2
CC[n+]1c(/C=C(\C)OC)sc2ccccc21	-7	1	0	0	1	7
COc1cccc(C(=O)NCC2OCCc3ccccc32)c1 (stereo unspecified)	5	-7	0	-1	0	6
CCCCn1nc(C(=O)Nc2cccc(OC)c2)c2ccccc2c1=O	.	-2	.	.	.	.
O=C(Nc1ccc(Cl)cc1)NC1CCCCC1	-18	-3	9	-5	2	5
CCN(CC)C(=O)CSc1nc2ccccc2c(=O)n1CCc1cccs1	.	0	.	.	.	.
Brc1ccc(Nc2nc3ccccc3n3nnnc23)cc1	0	.	6	-2	1	-3
COc1ccc(/C=C2/SC(=S)N(NS(=O)(=O)c3ccccc3)C2=O)cc1	3	-6	-4	4	0	17
O=C1CCCc2cc(S(=O)(=O)N3CCCC(C(=O)N4CCC5(CC4)OCCO5)C3)ccc2N1 (stereo unspecified)	.	2	.	.	.	.
CCN(CC)S(=O)(=O)c1nc(C)c(Cl)c(C)c1C#N	.	1	.	.	.	.
Cc1n[nH]c(C)c1S(=O)(=O)N1CCCC(C(=O)N2CCN(c3ccc(Cl)cc3)CC2)C1 (stereo unspecified)	-48*	-5	19	-7	0	6
CC(=O)Oc1ccccc1C(=O)Oc1ccccc1C(=O)O	26	-5	0	-1	0	-5
CN1CCc2c(sc(NC(=O)c3cc(Cl)sc3Cl)c2C(N)=O)C1	-32*	0	-1	7	19	4
Cc1cccnc1NC(=O)C1CCN(S(=O)(=O)c2ccc3c(c2)CCC(=O)N3)CC1	-43*	-2	0	2	0	-2
COc1cc2c(cc1OC)CN(CC(=O)NC(=O)NCc1ccccc1)CC2	-16	-2	3	4	0	-1
COc1cccc(-n2nc(C(=O)O)c3ccccc3c2=O)c1	27	0	2	-2	1	-3
COc1ccc(/C=C/C(=O)c2ccccc2)cc1COc1ccccc1F	10	5	38*	2	0	4
O=C(O)Cc1sc(Nc2ccccc2)nc1-c1ccccc1	-2	-1	-1	-2	0	3
CCC(=O)N(CCC(c1ccccc1)c1ccc2c(c1)OCO2)Cc1ccc(OC(C)C)cc1 (stereo unspecified)	-53*	5	27	-3	2	-7
COc1ccccc1CN1CCCC(C(=O)N2CCCCC2)C1 (stereo unspecified)	-16	2	3	0	1	39*
CCCN(CCC)CC(O)Cn1cc(/C=C/C(=O)c2ccc(Br)cc2)c2ccccc21 (stereo unspecified)	-13	1	33*	-3	5	1
CC1CCCCN1C(=O)CN1C(=O)N(c2cc(F)ccc2F)S(=O)(=O)c2ccccc21 (stereo unspecified)	.	5	.	.	.	.
Cc1cccc(NC(=S)NN=C2CCCC2)c1C	.	0	.	.	.	.
SMILES	D1 antag	LDHA inh	D1 ag	D1 potentiator	TRHR ag	TRHR enhancer
Cc1ccc(N(Cc2cccs2)C(=O)COc2cccc(C)c2)cc1	-14	2	11	0	1	2
Cc1ccc(/C=N/NC(=O)c2cccc(N(C)C)c2)cc1	.	10	.	.	.	.
O=CNCc1nc2ccccc2n1CCCc1ccccc1	10	-7	23	-3	0	-2
CCOc1ccc(NC(=O)CC2C(=O)N(c3ccc(C)cc3)C(=O)N2Cc2ccc(OC)cc2)cc1 (stereo unspecified)	-3	-6	0	1	0	45*
COc1ccccc1CNC(=O)c1ccc(CS(=O)(=O)c2ccccc2C)o1	-38*!	-4	31*!	1	3	-10
COc1ccc(-c2csc(NC(=O)c3nn(C(C)C)c(=O)c4ccccc34)n2)cc1	.	-4	.	.	.	.
CCOP(=O)(OCC)c1nc(Cc2ccccc2)oc1NCc1ccco1	.	5	.	.	.	.
Cc1cccc(NC(=O)COc2ccc3c(C)cc(=O)oc3c2)c1C	.	-5	.	.	.	.
Cc1ccc(Nc2ccc(NCc3ccccc3)nn2)cc1C	-44*	-1	7	-9	0	10
O=C(/C=C/c1cccc([N+](=O)[O-])c1)N1CCN(Cc2ccc3c(c2)OCO3)CC1	-34*	-5	2	-9	-1	-5
O=C(/C(Br)=C/Nc1cc(Cl)cc(Cl)c1)C(F)(F)F	.	-12	.	.	.	.
Cc1cc(NC(=O)COC(=O)c2sc3ccccc3c2C)no1	.	1	.	.	.	.
O=C(CSc1ncn[nH]1)Nc1ccc(Br)cc1F	-36*	-9	1	1	-1	-4
Cc1ccnc(NC(=O)CCC(=O)N(CC(=O)NC2CCCCC2)c2cccc(C)c2C)c1	-42*	-1	1	-4	0	-4
O=C(Nc1ccc(F)cc1)c1nc(S(=O)(=O)Cc2ccccc2)ncc1Cl	-51*	1	2	-2	-1	-29
N#Cc1nc(-c2ccco2)oc1N1CCN(Cc2ccc(Br)cc2)CC1	.	-4	.	.	.	.
C[n+]1ccc(/C=C/c2ccc(Br)cc2)cc1	.	-32*	.	.	.	.
CC1CCN(S(=O)(=O)c2cnc[nH]2)CC1	-14	-5	4	1	0	-5
CC(C)(C)c1ccc(C2CC2C(=O)N/N=C\C(Br)=C\c2ccccc2)cc1 (stereo unspecified)	.	3	.	.	.	.
Cc1ccc(NC(=O)CSCC(=O)OC(C)C(=O)Nc2ccc(S(N)(=O)=O)cc2)c(C)c1 (stereo unspecified)	-10	-44*	2	-3	0	-1
COc1ccc(NS(=O)(=O)c2ccc(NC(=O)C3CC3)cc2)cc1	-87*	-3	12	-12	0	-18
CC1(c2cccc(Br)c2)NC(=O)N(CC(=O)NCC2CCCO2)C1=O (stereo unspecified)	0	-6	3	1	0	19
Cc1ccc(NC(=O)CN2c3cccc4cccc(c34)S2(=O)=O)cc1S(=O)(=O)N1CCCCC1	.	11	.	.	.	.
Cc1ccc(-c2oc3ccccc3c(=O)c2O)cc1	-26	0	30*	-5	6	-11
CCOC(=O)C1CCN(CC(C)(C)NS(=O)(=O)c2ccc(Cl)cc2)CC1	-31*	-4	2	-12	0	1
Cc1cc2oc(C(=O)Nc3c(C)n(C)n(-c4ccccc4)c3=O)c(C)c2cc1C	-1	-1	1	-3	0	0
CCCCNCCOCCOc1ccc(Cl)cc1Br	-41*	-18	14	-3	0	3
